This is part of a sample that, as a whole, favours compounds with a hit. Of some 83,000 tested, about 20% had one in any assay.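 Cells were grown in 96-well plates and exposed to the test compound at a single concentration for 48 hours; results are reported as percent growth, with values below 10 considered active.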 Unmarked numbers belong to inactive results. Active and inactive are the calls of the source.

We go through 40 molecules from PubChem BioAssay (NCI).

The subject of the test is DU-145 prostate. Kind of test: NCI-60 one-dose screen, 48 h (100 = growth as untreated, 0 = no growth, -100 = all killed). To be noted: 10 µM unless noted.
Take `NC(=O)n1c(=O)n(-c2cccc(C(F)(F)F)c2)c(=O)c2cc(-c3ccc(F)cc3F)ccc21`: the growth was 23.3%.
In the case of `O=C1CSC(c2cn(-c3ccccc3)nc2-c2ccc(Cl)cc2)N1c1ccccc1` (stereo not given), the growth is 115%.
As for `COc1ccc(/C=N/NC(=O)CSc2nc(-c3cnccn3)cc(-c3cccs3)c2C#N)cc1`, the growth is 61.7%.
With `C#Cc1cc(OC)c(C(=O)Nc2ccc(F)cc2C(=O)Nc2cccc(S(=O)(=O)C(F)(F)F)c2)cn1`, the growth is 46.8%.
For the molecule `CN1c2ccccc2Sc2cc(/C=N/Nc3ccnc4cc(Cl)ccc34)ccc21`, the growth is 103%.
Next, `O=C(/C=C/c1cccc(F)c1)c1cccc(OCCCOc2cccc(C(=O)/C=C/c3cccc(F)c3)c2)c1`: 86.6%; `CN1CCN(Cc2ccc(NC(=O)c3cncc(C#Cc4cnc(N)nc4)c3)cc2C(F)(F)F)CC1`: 34.4%.
In the case of `O=C(CSc1nc2ccccc2c(=O)n1-c1ccc(Cl)c(Cl)c1)Nc1ccc(S(=O)(=O)Nc2ccc(Cl)nn2)cc1`, the growth is 101%.
As to `Cc1[nH]c(C(=O)Nc2ccc(C(N)=O)cc2N2CCOC(C)C2)c(Cl)c1Cl` (stereo not given), the growth is 104%.
Turning to `N#Cc1nc(-c2ccccc2)oc1N1CCC(C2(C(F)(F)F)N=N2)CC1`, the growth was 103%.
`C/C(=C(\c1ccc(O)cc1)c1ccc(OCCN2CCCCCC2)cc1)c1ccc(Cl)cc1`: the growth was -86.4% (active).
Next, `COc1ccc(C(=O)c2c(N)c(C#N)cn2-c2ccc(Cl)cc2Cl)cc1`: 110%; `C#C[C@]1(O)CC[C@H]2[C@@H]3CC=C4c5sc(Nc6cccc(F)c6)nc5CC[C@]4(C)[C@H]3CC[C@@]21C`: 31.3%; `C[C@@H]1OCC2(CCN(c3cnc(C(=O)Nc4cc(F)cc5cccnc45)cn3)CC2)[C@@H]1N`: 77%.
Turning to `Cn1c(SCC(=O)c2ccc(F)cc2)nc2ccccc2c1=O`, the growth is 98%.
As for `O=C(CCCCCC/C=C\c1csc(Br)n1)NO`, the growth is 87.7%.
Turning to `COc1ccc(-c2cc(-c3ccc(N4CCOCC4)cc3)n3c(n2)nc2ccccc23)cc1OC`, the growth is 91.2%.
For the molecule `CN(C)c1cccc2c(S(=O)(=O)Nc3cccc(-c4csc(NC(=O)CCCCCN5CCN(CCO)CC5)n4)c3)cccc12`, the growth was 90.6%.
For `O=c1nc(Nc2ccc([N+](=O)[O-])cc2O)sc2ccccc12` the value was 25.1%; for `CCc1cc(OC(=O)N2CCC(N3CCCCC3)CC2)ccc1Nc1cc(-c2ccc(-n3cccn3)cc2)[nH]n1`, -26.3% (active); for `COc1ccc(-c2c(C(N)=O)c(N)n(Cc3nc4ccccc4[nH]3)c(=O)c2C#N)c(OC)c1`, 112%.
For `CCOC(=O)Nc1ccc2c(ccn2C(=O)c2cccc(F)c2)c1`, the growth is 29.5%.
In the case of `CN(C)CCCOc1ccc(C(=C(c2ccccc2)C2CCCC2)c2ccc(OCCCN(C)C)cc2)cc1`, the growth is -99% (active).
For `CN1CCC[C@]2(C)[C@H]3CC[C@@H]4[C@@H]5[C@H]6OC[C@@]5(CCC6(C)C)CC[C@@]4(C)[C@]3(C)CC[C@H]2C1(C)C`, the growth was 56.2%.
As for `CNC(=O)c1cc(-c2ccc(NC(=S)Nc3cccc(C(F)(F)F)c3)cc2)nc2cccnc12`, the growth is 103%.
As to `CC1(C)C=Cc2cc(/C(N)=N/C(N)=N/c3nc4ccccc4s3)ccc2O1`, the growth was 94.9%.
For the molecule `C#Cc1cc(C(=O)Nc2ccc(CNCCN3CCOCC3)c(C(F)(F)F)c2)ccc1C`, the growth was 97%.
For the molecule `CC(C)(O)c1cncc(-c2ccc3ncc(C#N)c(N4CCc5cc(F)c(Cl)cc54)c3c2)c1`, the growth was 11.7%.
In the case of `CN1CCN(Cc2ccc(/C=N/Nc3ccnc4cc(Cl)ccc34)cc2)CC1`, the growth is 75.1%.
Next, `Cc1ccc(C(=O)CSc2nnc(-c3ccc(-c4ccc(Cl)cc4)nc3C)o2)cc1`: 115%; `Cc1ccccc1N1CCN(C2=C(Cl)C(=O)c3ncccc3C2=O)CC1`: 20.3%; `O=C1Nc2ccccc2/C1=C/c1ccc(OCC(=O)c2ccccc2)cc1`: 99.5%.
For `CC1=C(C)C(=O)C(Nc2ccc3c(c2)OCCO3)=C(Br)C1=O` the value was 107%; for `CCN(CC)c1ccc(/C=N/NC(=O)c2ccc(S(N)(=O)=O)cc2)c(O)c1`, 31.1%.
For `Cc1ccc(S(=O)(=O)NCCCNc2nc(Nc3ccc(N4CCN(C)CC4)cc3)nc3ccsc23)cc1` the value was 42.7%; for `CN1CCN(Cc2ccc(NC(=O)c3cncc(C#Cc4cnc5ccc(NCCO)nn45)c3)cc2C(F)(F)F)CC1`, -2.12% (active); for `COC(=O)c1cccc(NC2=C(Cl)C(=O)c3nc(C)ccc3C2=O)c1`, 105%.
Regarding `O=C1Nc2cc(Cl)ccc2/C1=C\c1ccc(OCc2ccccc2)cc1`, the growth is 101%.
With `Cc1ccc(-c2csc(N/N=C/c3cccs3)n2)cc1`, the growth was 100%.
Turning to `O=[N+]([O-])c1ccc(NC(=S)NNC(=S)Nc2ccc(Br)cc2)cc1`, the growth was 104%.
